In the library only some 7.6% were active in any assay of this set; here they are far more common.
KCNH2 WT inh: blocks the wildtype human KCNH2 potassium channel; U2OS, BacMam KCNH2, thallium flux FluxOr; hits give low values; activity change, % at 1.84 µM; hit rate 0.37% among 340,000;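 active means maximum activity change below -70%; inconclusive means maximum activity change between -70% and -50%; inactive means maximum activity change above -50%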
Target sequence (Q12809 whole entry, looked up): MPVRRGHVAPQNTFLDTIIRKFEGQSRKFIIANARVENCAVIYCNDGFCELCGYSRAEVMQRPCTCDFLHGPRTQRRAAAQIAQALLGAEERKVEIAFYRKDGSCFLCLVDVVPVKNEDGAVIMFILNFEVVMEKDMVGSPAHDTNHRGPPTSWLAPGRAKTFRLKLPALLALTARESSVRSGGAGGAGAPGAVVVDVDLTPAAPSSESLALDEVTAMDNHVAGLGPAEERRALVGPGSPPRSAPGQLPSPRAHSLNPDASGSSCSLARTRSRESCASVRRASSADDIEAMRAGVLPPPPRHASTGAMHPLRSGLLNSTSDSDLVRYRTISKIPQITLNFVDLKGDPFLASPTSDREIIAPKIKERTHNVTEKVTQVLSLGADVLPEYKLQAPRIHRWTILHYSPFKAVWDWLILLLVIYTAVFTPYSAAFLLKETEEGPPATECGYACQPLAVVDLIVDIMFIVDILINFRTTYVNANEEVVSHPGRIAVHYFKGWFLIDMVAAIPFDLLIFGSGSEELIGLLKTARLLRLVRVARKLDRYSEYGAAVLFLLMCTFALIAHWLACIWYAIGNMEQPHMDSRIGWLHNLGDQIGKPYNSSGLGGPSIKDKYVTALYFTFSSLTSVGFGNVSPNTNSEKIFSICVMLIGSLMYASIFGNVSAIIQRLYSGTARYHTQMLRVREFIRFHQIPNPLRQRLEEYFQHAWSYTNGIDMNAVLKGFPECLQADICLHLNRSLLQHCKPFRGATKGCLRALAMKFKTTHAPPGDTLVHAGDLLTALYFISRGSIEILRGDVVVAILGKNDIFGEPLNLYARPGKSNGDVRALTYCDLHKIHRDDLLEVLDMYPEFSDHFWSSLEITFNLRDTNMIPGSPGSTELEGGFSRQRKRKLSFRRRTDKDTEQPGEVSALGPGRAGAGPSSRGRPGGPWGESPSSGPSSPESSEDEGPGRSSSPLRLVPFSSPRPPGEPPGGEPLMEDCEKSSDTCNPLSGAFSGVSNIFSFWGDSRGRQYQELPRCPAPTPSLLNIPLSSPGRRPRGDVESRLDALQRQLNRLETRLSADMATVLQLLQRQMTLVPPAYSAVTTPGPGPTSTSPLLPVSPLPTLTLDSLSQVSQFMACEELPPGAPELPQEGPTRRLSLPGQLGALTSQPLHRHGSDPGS
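U2OS cells were transduced with wild-type KCNH2 virus (2.03 x 10^8 / mL) for 4 h at room temperature, then cultured overnight at 37 C. Thallium flux was read with FluxOr dye. Rate constants were normalized to DMSO controls.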
KB-3-1 tox: KB-3-1 parental cell cytotoxicity; hit rate 1.4% among 400,000; KB-3-1 viability, CellTiter-Glo ATP luminescence, 72 h; Potency, µM (series often up to 46.1 µM), hits mostly cytotoxic; AID 1347075; further: nearly all actives have a fitted effect of over 60% in size
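Cells are dispensed, compounds pinned in, plates held at 37 °C for 72 h, then CellTiter-Glo is added and luminescence read after 10 minutes. Cell line: parental KB-3-1 in phenol-red-free DMEM, 10% FBS.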
MCF10A rereplic: inducers of DNA re-replication in MCF 10A breast cells; MCF 10A DNA re-replication, Hoechst nuclear intensity, 48 h; Potency, µM (doses to about 46.1 µM), usual class: activators; hit rate 2.9% among 350,000; AID 624296; further: nearly all actives have a fitted effect of over 50% in size
KCNH2 3.1 inh: blocks the human KCNH2 3.1 channel isoform | U2OS KCNH2 3.1, thallium flux FluxOr; hits give low values | activity change, % (tested at about 1.8 µM) | hit rate 0.95% among 340,000;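 active means maximum activity change below -70%; inconclusive means maximum activity change from -70% to -50%; inactive means maximum activity change above -50%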;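 further: thallium influx rate constant from kinetic fluorescence after stimulation buffer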
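Normalized rate constant (relative to positive and negative DMSO controls) derived from a 2 min kinetic fluorescence read after stimulation; U2OS cells expressing the 3.1 isoform via virus at 1.77 x 10^8 /mL.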
SW480 rerep: DNA re-replication induction in SW480 cells; AID 624297; hit rate 1.8% among 340,000; SW480 DNA re-replication, Hoechst DNA content imaging, 48 h; Potency, µM (top dose mostly 46.1 µM), hits mostly activators; further: nearly all actives have a fitted effect of over 55% in size
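Readout is total intensity of Hoechst-stained nuclei, excited at 405 nm and collected at 500-530 nm. Compound treatment lasted 48 hr at 37 C in 5% CO2 before staining.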
KB-V1 cytotox: kills drug-selected multidrug resistant KB-V1 cells; KB-V1 MDR cells viability, CellTiter-Glo, 72 h; Potency, µM (titrated, usually from 46.1 µM), usual class: cytotoxic; hit rate 3.4% among 400,000; AID 1347076; further: nearly all actives have a fitted effect of over 60% in size
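Cytotoxicity via CellTiter-Glo luminescence after 72 h compound exposure at 37 degrees C. Cells: drug-selected KB-V1 line, DMEM phenol-red free plus 10% FBS. Compounds tested at multiple concentrations; normalized data fitted to concentration-effect curves.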
Of the large screens only hits and unclear results are named; the others gave an inactive call. Unless noted, the call rests on the fitted dose curve; in most records, active means well fitted curve in the direction sought with a large enough effect; inconclusive means small, poorly fitted or top-dose-only effect, or another doubt; inactive means no such curve, though single readings can be large; an effect the other way counts as inactive or inconclusive.

COc1ccc(C)cc1N1CC(C(=O)Nc2cccc(C(=O)NC3CC3)c2)CC1=O (stereo unspecified)	KB-V1 cytotox inconclusive (no result: MCF10A rereplic, SW480 rerep)
Cc1ccc(S(=O)(=O)c2cc3c(=O)n4ccccc4nc3n(Cc3ccco3)c2=N)cc1C	MCF10A rereplic inconclusive, SW480 rerep inconclusive
COC(=O)c1ccc(NC(=O)c2ccc(CN3CCOCC3)cc2)cc1	MCF10A rereplic inconclusive, KB-V1 cytotox 2.59µM
COc1ccc(NC(=O)CC2C(=O)N(c3cccc(OC)c3)C(=O)N2Cc2ccc3c(c2)OCO3)cc1 (stereo unspecified)	none (no result: KCNH2 WT inh, MCF10A rereplic, KCNH2 3.1 inh, SW480 rerep)
O=C(N/N=C/c1cc(Cl)cc([N+](=O)[O-])c1O)c1ccc2c(c1)OCO2	KB-3-1 tox inconclusive, MCF10A rereplic inconclusive, SW480 rerep 18µM
CC(OC(=O)Cc1c[nH]c2ccccc12)C(=O)Nc1ccccc1[N+](=O)[O-] (stereo unspecified)	none
CCN(CCn1cccn1)Cc1nc(-c2ccccc2)no1	KB-V1 cytotox 23µM
COc1ccc(-c2c(-c3ccsc3)oc(=O)c3cc(OC)c(OC)cc23)cc1	none
COCCCn1c(=N)c(C(=O)NCC2CCCO2)cc2c(=O)n3cc(C)ccc3nc21 (stereo unspecified)	KB-V1 cytotox inconclusive (no result: KCNH2 WT inh, MCF10A rereplic, KCNH2 3.1 inh, SW480 rerep)
Cc1oc(-c2ccc(Cl)cc2)cc1C(=O)/C(C#N)=C/Nc1ccccc1	MCF10A rereplic 13µM
COc1ccc(S(=O)(=O)NCC2CCCN(Cc3cccc(C(C)=O)c3)C2)cc1 (stereo unspecified)	MCF10A rereplic inconclusive
CCCCCn1c(CN2CCCCC2CC)nc2c1c(=O)n(C)c(=O)n2C (stereo unspecified)	none
N=C(N)SCc1ccc(Cl)cc1Cl	MCF10A rereplic inconclusive, SW480 rerep inconclusive
Cc1cc(C)n2nc(SCC(=O)Nc3ccc(F)cc3[N+](=O)[O-])nc2n1	KB-V1 cytotox 21µM
C=CCn1c(SCC(=O)NC2CCCCC2)nnc1-c1ccc(OC)cc1	KB-V1 cytotox 4.1µM
Cc1ccc(S(=O)(=O)N2CCC(C(=O)Nc3ccccc3N3CCCC3)CC2)cc1	KB-V1 cytotox 5.8µM
COc1ccc(C(C)(C)C)cc1NC(=O)Nc1ccc2c(c1)OCO2	MCF10A rereplic inconclusive, SW480 rerep inconclusive, KB-V1 cytotox 23.1µM
Cc1nc2ccccc2nc1SCC(=O)c1ccccc1	KB-3-1 tox inconclusive, KB-V1 cytotox 2.6µM
Cc1c(C(=O)O)oc2c1C(=O)CC(C)(C)C2	KB-V1 cytotox inconclusive
Cc1ccc2c(c1)cc(C(=O)NCc1ccccc1C)n2C	none (no result: KCNH2 WT inh, MCF10A rereplic, KCNH2 3.1 inh, SW480 rerep)
Cc1cccc(N2CCC(N3CCN(C4CCCCC4)C(CCO)C3)CC2)c1C (stereo unspecified)	MCF10A rereplic 16.4µM
Cc1ccc(C2CC(c3ccccc3)=NN2c2ccccc2)o1 (stereo unspecified)	MCF10A rereplic 18µM, SW480 rerep 15µM
Cc1ccc(NS(=O)(=O)c2ccc(C(=O)NCc3ccc(S(N)(=O)=O)cc3)cc2)cc1	none (no result: KB-3-1 tox, KB-V1 cytotox)
Cc1ccc(NC(=O)c2cc(N3C(=O)CCC3=O)ccc2N2CCOCC2)cc1	none
CCN(Cc1nc2ccccc2c(=O)[nH]1)C(=O)COc1ccccc1Cc1ccccc1	MCF10A rereplic inconclusive, SW480 rerep inconclusive
CC1CCCN(C(=O)CSc2ncccn2)C1 (stereo unspecified)	none
O=C(CCl)N(c1ccccc1)C1CCS(=O)(=O)C1 (stereo unspecified)	MCF10A rereplic inconclusive, SW480 rerep 16µM, KB-V1 cytotox inconclusive
COCCNC(=O)c1c(N)n(/N=C/c2ccc(F)cc2)c2nc3ccccc3nc12	MCF10A rereplic 2.59µM, SW480 rerep 5.8µM
O=C(NCCc1nc2ccccc2[nH]1)c1ccc(F)cc1	KB-3-1 tox inconclusive, KB-V1 cytotox 12µM
COc1cccc(CSc2nc3ccccc3cc2C=O)c1	KB-3-1 tox inconclusive, MCF10A rereplic 13µM, SW480 rerep 1.3µM, KB-V1 cytotox inconclusive
O=C(O)c1cccc(NS(=O)(=O)c2ccc(Cl)c(C(=O)Nc3cccc([N+](=O)[O-])c3)c2)c1	none
OC(CN1CCCCC1)c1ccccc1 (stereo unspecified)	none (no result: KCNH2 WT inh, MCF10A rereplic, KCNH2 3.1 inh, SW480 rerep)
O=C(Nc1ccccc1)NN(C(=O)CCl)c1ccccc1	KB-3-1 tox 23µM, MCF10A rereplic 8.2µM, SW480 rerep 5.8µM, KB-V1 cytotox inconclusive
Cc1ccc(C)c(N2CCN(C(=O)C3CCCCN3S(=O)(=O)c3ccc(F)cc3)CC2)c1 (stereo unspecified)	KB-3-1 tox inconclusive, KB-V1 cytotox 2.6µM
Cn1c(C(=O)N(Cc2ccccc2)Cc2cccs2)cc2sccc21	MCF10A rereplic 16.4µM, KB-V1 cytotox 14.6µM
COc1ccc(CCNC(=O)Cc2ccccc2)cc1OC	SW480 rerep inconclusive
CC(=O)c1ccc(S(=O)(=O)N2CCN(c3ccccc3F)CC2)cc1	KB-V1 cytotox inconclusive
Cc1ccc(CN(C(=O)COc2ccc(C)c(C)c2)C2CCS(=O)(=O)C2)o1 (stereo unspecified)	none
Cc1ccc(S(=O)(=O)c2c(N)n(CCCN(C)C)c3nc4ccccc4nc23)cc1	MCF10A rereplic 21µM, SW480 rerep 23µM
Cc1ccc(NC(=O)CN2CCCC2c2cccn2C)c(Br)c1 (stereo unspecified)	none
CCS(=O)(=O)N1CC(=O)N(c2cc(C)ccc2C)C(C)(C(=O)NC2CCCCC2)C1 (stereo unspecified)	none (no result: KCNH2 WT inh, MCF10A rereplic, KCNH2 3.1 inh, SW480 rerep)
CC(C)c1ccc(NC(=O)c2cc3c([nH]c2=O)CC(C)(C)CC3=O)cc1	none (no result: KCNH2 WT inh, MCF10A rereplic, KCNH2 3.1 inh, SW480 rerep)
Cc1ccc(C)c(S(=O)(=O)NCCc2csc(-c3ccc(Cl)cc3)n2)c1	none (no result: KCNH2 WT inh, MCF10A rereplic, KCNH2 3.1 inh, SW480 rerep)
COC(=O)c1c(NC(=O)c2ccccc2N(C)S(=O)(=O)c2ccccc2)sc2c1CCCC2	KB-3-1 tox 4.61µM, MCF10A rereplic inconclusive, SW480 rerep 11.6µM, KB-V1 cytotox 6.51µM
COCCN(CCOC)S(=O)(=O)c1ccc(C(=O)Nc2sc3c(c2C(N)=O)CCCCC3)cc1	KB-V1 cytotox 2.91µM
Fc1ccc(C2=NN(c3ccccc3)C(c3ccco3)C2)cc1 (stereo unspecified)	MCF10A rereplic inconclusive, SW480 rerep 6.5µM
CCOc1ccc(-c2cc(C(=O)NCCCn3ccnc3)c3ccccc3n2)cc1	MCF10A rereplic 0.581µM
CCN(CC)C(=O)CNC(=S)N(CCCN1CCOCC1)Cc1cccs1	KB-V1 cytotox 7.3µM
CC(Oc1ccc(Cl)cc1Cl)c1nc(-c2ccc(NC(=O)c3ccco3)cc2)no1 (stereo unspecified)	KB-V1 cytotox 5.8µM
CCCCN1C(=O)C(NC(=O)c2ccc(C(C)(C)C)cc2)(C(F)(F)F)C(C(=O)OC)=C1C (stereo unspecified)	none (no result: KCNH2 WT inh, MCF10A rereplic, KCNH2 3.1 inh, SW480 rerep)
O=C(Nc1nc(-c2ccccc2)nc2ccccc12)c1ccc(F)cc1	MCF10A rereplic 18µM, SW480 rerep inconclusive
COc1ccc(Cl)cc1Nc1nc(C)nc2c1nnn2Cc1ccccc1	MCF10A rereplic inconclusive
Cc1ccc(OCc2ccc(C(=O)Nc3nc4ccccc4n3Cc3ccccc3)o2)c([N+](=O)[O-])c1	MCF10A rereplic 13µM, SW480 rerep inconclusive, KB-V1 cytotox inconclusive
Cc1cc2[nH]c(=O)c(=O)[nH]c2cc1S(=O)(=O)N1CCN(c2cccc(C(F)(F)F)c2)CC1	MCF10A rereplic 16µM
